Source: PubChem BioAssay
The sample as a whole holds a higher share of hits than the screen did.
FBPA Giardia inh: Giardia lamblia aldolase inhibition. A8B2U2. purified Giardia FBPA. hit rate 0.71% among 290,000. Potency, µM (highest dose often 59.6 µM), for the others: at the top dose activity, negative = inhibition, actives largely listed as inhibitors; also: potency is read from the fitted curve at half-maximal effect; % is scaled to controls: 0 for no effect and ±100 for the full control effect; nearly all actives have a fitted effect of over 55% in size
Target sequence (A8B2U2 whole entry, looked up): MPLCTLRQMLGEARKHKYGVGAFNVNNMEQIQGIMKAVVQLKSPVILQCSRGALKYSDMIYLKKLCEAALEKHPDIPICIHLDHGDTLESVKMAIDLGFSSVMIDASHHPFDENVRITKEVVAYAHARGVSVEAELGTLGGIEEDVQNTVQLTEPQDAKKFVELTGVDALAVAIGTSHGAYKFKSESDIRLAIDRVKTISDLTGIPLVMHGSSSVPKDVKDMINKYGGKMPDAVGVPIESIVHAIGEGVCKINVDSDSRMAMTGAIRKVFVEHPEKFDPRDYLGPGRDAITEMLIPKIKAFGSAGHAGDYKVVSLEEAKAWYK
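40 nM FBPA preincubated 10 min at RT with compound (up to 57.5 uM final), then substrate plus GAPDH/TPI/NAD/arsenate coupling and diaphorase/resazurin added. Fluorescence read after 20 min at RT, 525/598 nm.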
Tb PYK inh: T. brucei pyruvate kinase inhibition; Q57TT1; TbPYK enzyme, Kinase-Glo Plus ATP luminescence, 45 min; Potency, µM (series often up to 76.8 µM), inactives show at the top dose activity, negative = inhibition, actives largely listed as inhibitors; hit rate 0.12% among 410,000; AID 624173; also: potency is read from the fitted curve at half-maximal effect; % is scaled to controls: 0 for no effect and ±100 for the full control effect; nearly all actives have a fitted effect of over 50% in size
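Readout: single end-point luminescence (Kinase-Glo Plus, 10 min). Reaction conditions were TbPYK/substrate plus 130 uM ADP, 45 min at RT, pH 7.2 TEA buffer. No-enzyme wells served as controls, and data were normalized before concentration-response fitting.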
RE007 growth inh: less growth of the S. pombe RE007 Vpr strain; hit rate 0.21% among 360,000; Potency, µM (titrated, usually from 92.2 µM), inactives show at the highest dose activity change, negative = less growth, most hits filed as inhibitors; S. pombe RE007 Vpr strain, BacTiter-Glo ATP luminescence, 24 h; active = well fitted falling curve with a large enough effect; inconclusive = small, poorly fitted or top-dose-only effect; inactive = no such curve, though single readings can be large or run the other way; also: potency is read from the fitted curve at half-maximal effect; % is scaled to controls: 0 for no effect and ±100 for the full control effect; nearly all actives have a fitted effect of over 50% in size
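Fission yeast strain RE007, carrying one chromosomally integrated HIV-1 vpr copy, was seeded at OD 0.01 in PMG+AL medium with 23 nL pinned compound. After 24 h at 30 °C and 99% humidity, viability was read by BacTiter-Glo luminescence.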
Cycloheximide cs: counter-screen hit for Shiga toxin inhibitors, cycloheximide; cell reporter, cycloheximide protein synthesis inhibition counterscreen; max response, %; hit rate 12% among 300,000; AID 2314; in the data active = max response mostly above about 13%, no sharp cut-off; inactive = mostly below about 14%; also: read at 38.3 µM for the half of the compounds with a filed dose; 0% is about no effect
Shiga toxin inh: blocks Shiga toxin action in Vero cells; hit rate 9.2% among 290,000; Vero cells, Shiga toxin protein synthesis inhibition reporter; inhibition, % at 38.7 µM; in the data active = inhibition mostly above about 28%, no sharp cut-off; inactive = mostly below about 43%; also: 0% is about no effect
LmPK inh: inhibitors of Leishmania mexicana pyruvate kinase; Q27686; purified LmPK, Kinase-Glo ATP luminescence, 1 h; Potency, µM (doses to about 57.5 µM), for the others: at the highest dose activity change, negative = inhibition, hits mostly inhibitors; hit rate 0.37% among 290,000; also: potency is read from the fitted curve at half-maximal effect; % is scaled to controls: 0 for no effect and ±100 for the full control effect
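Purified LmPK (0.1 nM) with 0.5 mM PEP and 0.1 mM ADP in imidazole buffer pH 7.2 with MgCl2/KCl, 1 h at room temperature. ATP formed was read by luciferase luminescence and normalized to no-enzyme and uninhibited controls.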
* = called active by the depositor; ? = inconclusive; . = no result given. Unless noted, calls follow the shape of the dose curve; as a rule, active = well fitted curve in the direction sought with a large enough effect; inconclusive = small, poorly fitted or top-dose-only effect, or another doubt; inactive = no such curve, though single readings can be large; an effect the other way counts as inactive or inconclusive.

SMILES | FBPA Giardia inh | Tb PYK inh | RE007 growth inh | Cycloheximide cs | Shiga toxin inh | LmPK inh
N#CCc1nc(-c2cc3ccccc3oc2=O)cs1 | 1% | -1% | 15% | 41* | 51* | -4%
Cc1[nH]n(-c2ccccc2)c(=O)c1/C=N/NC(=O)c1ccc(O)cc1O | -24% | -2% | 4% | 29* | 68* | -9%
Cc1ccccc1OCCSc1nnc(C)n1-c1ccccc1 | 2% | 0% | 9% | 19* | 31 | 0%
CC(=O)Nc1cccc(Cn2cccn2)c1 | -3% | . | . | -1 | 6 | -1%
O=C(Nc1ccc(OCC(=O)N2CCOCC2)cc1)Nc1cccc(Cl)c1 | -5% | -3% | 77% | 14* | 39* | 4%
COc1ccc(C2CC(c3ccccc3)=NN2C(=O)CCC(=O)O)cc1 (configuration not stated) | 25% | 3% | 6% | -2 | -2 | 2%
CCOC(=O)c1cccc(NC(=O)c2cnccn2)c1 | 3% | ? | -1% | 7 | 41 | -1%
Cc1ccc(CNC(=O)Cn2cnc3c(NC(=O)OCc4ccccc4)ncnc32)o1 | . | -7% | -5% | . | . | .
Cc1nn(C(C)(C)C)c(OC(=O)c2c(F)cccc2F)c1Sc1ccccc1 | . | 5% | . | . | . | .
CC1=CC(=O)C(Sc2ccc(C)cc2)=CC1=O | . | 7.1µM* | 22µM* | . | . | .
CNc1cc(CSc2ccc(Cl)cc2)nc(C)n1 | 3% | -2% | 5% | 47* | 99* | -6%
CC(C)C[C@H](NC(=O)[C@@H]1CCCN1C(=O)[C@H](Cc1ccccc1)NC(=O)[C@H](C)NC(=O)[C@H](CCC(=O)O)NC(=O)[C@H](C)NC(=O)[C@H](CO)NC(=O)[C@H](CCC(=O)O)NC(=O)[C@H](CC(=O)O)NC(=O)[C@H](CCC(=O)O)NC(=O)[C@H](C)NC(=O)CNC(=O)[C@H](CC(N)=O)NC(=O)[C@@H]1CCCN1C(=O)[C@H](Cc1ccc(O)cc1)NC(=O)[C@@H](NC(=O)[C@H](CCCCN)NC(=O)[C@@H](NC(=O)[C@@H]1CCCN1C(=O)[C@@H](N)CCCNC(=N)N)C(C)C)C(C)C)C(=O)N[C@@H](CCC(=O)O)C(=O)N[C@@H](Cc1ccccc1)C(=O)O | 1% | . | . | -6 | 7 | .
COc1cc(CN(C(=O)COc2ccc(Br)cc2)c2ccccn2)cc(OC)c1OC | . | 2% | . | . | . | .
Brc1cccc(-c2nc3ccc(Br)cn3c2Cc2ccccc2)c1 | . | 0% | -7% | . | . | .
CCOC(=O)C1CCN(Cc2ccc(OCc3ccccc3)cc2)CC1 | ? | 4% | -12% | 3 | 6 | -15%
O=C(COc1ccc(Cc2ccccc2)cc1)c1ccc(F)cc1 | 2% | -2% | -13% | 35* | -17 | -5%
Cc1c(C(=O)NC(=S)Nc2ccc(N3CCOCC3)cc2)cccc1[N+](=O)[O-] | -6% | -11% | -20% | 9.8* | 43* | 2%
COc1cc(/C=C/CNC[C@H]2O[C@@H](n3cnc4c(N)ncnc43)[C@H](O)[C@@H]2O)ccc1O | . | -10% | -6% | . | . | .
COc1ccc(C(=O)Nc2ccccc2C(=O)Nc2ccccn2)cc1 | 0% | 3% | ? | 26* | . | -3%
O=C(/C=C/[C@H]1O[C@@H](n2ccc(=O)[nH]c2=O)[C@H](O)[C@@H]1O)NCc1cccnc1 | . | -4% | 7% | . | . | .
O=C(CN1Cc2ccccc2C1=O)Nc1cc(F)ccc1F | . | 1% | . | . | . | .
CCOC(=O)N1CCc2c(sc3c2c(=O)n(-c2ccc(CC)cc2)c(=O)n3Cc2ccc(F)cc2Cl)C1 | . | 0% | . | . | . | .
Cc1cccc(CSc2ccc(-c3ccco3)nn2)c1 | -3% | -7% | -21% | 17* | 20 | -7%
Cc1nc(-c2ccc(Cl)cc2)sc1C1(C)CC(c2ccc([N+](=O)[O-])cc2)=NO1 (configuration not stated) | 8% | 1% | -2% | 6 | 2 | 0%
CCOC(=O)/C(C#N)=C/c1c(N2CCN(c3ccccc3)CC2)nc2ccccn2c1=O | -12% | 1% | 6% | 41* | 18 | 2%
SMILES | FBPA Giardia inh | Tb PYK inh | RE007 growth inh | Cycloheximide cs | Shiga toxin inh | LmPK inh
Oc1ccc(C=Nc2cccc3ccccc23)c(O)c1 | ? | 2% | 3% | 14* | 30 | 1%
O=C(N/N=C/c1ccc(O)cc1)c1ccc(NC(=O)c2ccccc2Br)cc1 | 3% | -7% | 0% | -2 | -13 | -1%
O=C(Nc1cccc(C(F)(F)F)c1)c1cc(-c2ccco2)on1 | 2% | 0% | 1% | 8 | 15 | -2%
CC(=O)Nc1ccc(OS(=O)(=O)c2c(C)cc(C)cc2C)cc1 | -12% | 1% | -17% | -1 | -15 | 11%
CC(C)Oc1cccc(-c2nnc(SCC(=O)Nc3ccc4c(c3)OCCO4)n2N)c1 | 0% | 0% | -6% | 34* | 100 | 1%
N#C/C(=C\c1ccc(Cl)cc1)c1nc(-c2cc3ccccc3oc2=O)cs1 | . | -3% | . | . | . | .
Cc1ccccc1C(=O)Oc1ccc2ccc(O)cc2c1 | -17% | 1% | 1% | 59* | . | 8%
